13 compounds from publication PMC5540273 (PLoS ONE, 2017) can be followed below.
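Further: KINOMEscan kinase panel screen.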

The test system of this assay is MAP4K4. Conditions: concentration: 1 μM, replicates: in singlicate; n = 1.
As for `O=C(Nc1cccc(-c2nn3ncccc3c2-c2ccnc(Nc3cccc(C(F)(F)F)c3)n2)c1)c1c(F)cccc1F` [GSK299495], the “%Inh” value was determined as 0%.
In the case of `O=C(c1ccc(-c2cc(-c3c[nH]nc3-c3ccccn3)ccn2)cc1)N1CCOCC1` [GW812171] it was 0%.
With `Cc1cccc(Cn2ccn3c(=O)cc(N4CCOCC4)nc23)c1` [GSK2297542] the figure was 4%.
With `NS(=O)(=O)c1cccc(-c2ccc3ncc(N4CCOCC4)nc3c2)c1` [GSK1535721] the figure was 0%; with `CCc1ccnc(/C=C/c2n[nH]c3cc(Sc4ccccc4C(=O)NC)ccc23)c1`, 0%.
In the case of `O=c1cc(N2CCOCC2)nc2n(Cc3cccc(C(F)(F)F)c3)ccn12` [GSK2297543], the “%Inh” value is reported as 0%.
With `COC(=O)Nc1nc2cc(Oc3ccc(NC(=O)Nc4cc(F)ccc4F)cc3)ccc2[nH]1.Cl` [GW701424] the figure was 0%; with `NS(=O)(=O)CCc1cccc(Nc2nccc(-c3c(-c4cccc(NC(=O)c5c(F)cccc5F)c4)nn4ccccc34)n2)c1` [GSK336735], 76%.
As to `O=C(NCCNc1ccnc(Nc2ccc(F)cc2)n1)c1cc2ccccc2s1` [GSK1379874], the “%Inh” value is 0%.
In the case of `CC(C)(C)n1cnc2c(N)ncnc21` [SKF-97359] it was 0%; in that of `COc1cc2c(cc1OC[C@@H](O)CO)ncc1c3ccc(C#N)cc3[nH]c21`, 27%.
In the case of `O=C(NCCNc1ccnc(Nc2ccc(F)cc2)n1)Nc1ccccc1F` [GSK1379880] it was 0%; in that of `Fc1ccc(-c2ncn(CCCN3CCOCC3)c2-c2ccccn2)cc1` [SB-211742], 2%.
